Laboratory results reported in PubChem BioAssay (Tox21).
Inconclusive results are not listed. Active and inactive are the calls of the source. Unless noted, calls come from the whole dose curve. Where a SMILES comes first, the peptide text is derived from it. [ ]: non-standard residue; d: D form. pGlu = O=C1CC[C@@H](C(=O)O)N1

Tests used:
[1] = qHTS assay to identify small molecule antagonists of the sonic hedgehog signaling (Shh) pathway (AID 1259369); note: nearly all actives have a fitted effect of over 45% in size; note: potency is the fitted concentration of half-maximal effect
Procedure, shortened: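 Antagonist mode: compound added to 3T3 Gli1-Luc cells followed by conditioned-medium stimulation, 24 h at 37 C, 5% CO2. Inhibition taken as loss of Gli1-driven luciferase luminescence.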

[2] = target: Estrogen receptor beta (Homo sapiens) (UniProt Q92731); test: qHTS assay to identify small molecule agonists of the estrogen receptor beta (ER-beta) signaling pathway (AID 1259377; active = well fitted activation curve with a large enough effect in the signal ratio in the repeat runs, not every such curve was filed as active; the % refers to the signal ratio)
Procedure, shortened: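 A UAS-controlled beta-lactamase reporter in ER-beta-UAS-bla HEK293T cells reports receptor activation. Compounds act for 16 hr at 37C in 2% charcoal-stripped serum, and a FRET substrate is read by fluorescence after 2 hours.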

[3] = target: Estrogen receptor beta (Homo sapiens) (UniProt Q92731); test: qHTS assay to identify small molecule antagonists of the estrogen receptor beta (ER-beta) signaling pathway (AID 1259378; active = well fitted inhibition curve with a large enough effect in the signal ratio in the repeat runs, not every such curve was filed as active; the % refers to the signal ratio)
Procedure, shortened: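 ER-beta-UAS-bla HEK293T cells in 2% charcoal-stripped FBS medium treated with compound plus 1nM final 17-beta-estradiol for 16 hr at 37C. Beta-lactamase reporter read by FRET substrate fluorescence after 2 hours at room temperature.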

[4] = qHTS assay to identify small molecule agonists of the androgen receptor (AR) signaling pathway in the presence of an antagonist - cell viability counter screen (AID 1259379; active = well fitted curve in the direction sought with a large enough effect in the repeat runs; an effect the other way counts as inactive or inconclusive;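 note: MDA-kb2 human breast cancer cells carrying an MMTV luciferase reporter; series mostly up to about 92 µM; nearly all actives have a fitted effect of over 25% in size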)
Procedure, shortened: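 Cytotoxicity counter-screen run in the same wells as the nilutamide-challenged (3.0 µM final) AR agonist assay in MDA-kb2 cells. Compounds tested at 15 concentrations for 16 h, 37 °C without CO2; CellTiter-Fluor fluorescence read.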

[5] = qHTS assay to identify small molecule agonists of the estrogen receptor beta (ER-beta) signaling pathway - cell viability counter screen (AID 1259380; active = well fitted curve in the direction sought with a large enough effect in the repeat runs; an effect the other way counts as inactive or inconclusive; note: nearly all actives have a fitted effect of over 30% in size)
Procedure, shortened: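 Cell viability counter screen: CellTiter-Glo luminescence (30 min, room temperature) measured in the same wells as the beta-lactamase readout, after 16 hr compound exposure at 37C of ER-beta-bla HEK293T cells in 2% charcoal-stripped FBS medium.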

[6] = qHTS assay to identify small molecule antagonists of the estrogen receptor beta (ER-beta) signaling pathway - cell viability counter screen (AID 1259382; active = well fitted curve in the direction sought with a large enough effect in the repeat runs; an effect the other way counts as inactive or inconclusive; note: series mostly up to about 92 µM; nearly all actives have a fitted effect of over 55% in size)
Procedure, shortened: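 Cytotoxicity was measured in the same wells by CellTiter-Glo luminescence after 30 min at room temperature. Cells were ER-beta-bla HEK293T in charcoal-stripped serum, given compound together with 1 nM E2 and incubated 16 h at 37C.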

[7] = target: Estrogen receptor (Homo sapiens) (UniProt P03372); test: qHTS assay to identify small molecule agonists of the estrogen receptor alpha (ER-alpha) signaling pathway in the presence of an antagonist (AID 1259383); note: top concentration of the series differs between compounds; nearly all actives have a fitted effect of over 15% in size
Procedure, shortened: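 Agonist-mode confirmation run in the presence of 10.0nM (final) ICI-182,780 antagonist. The reporter was ERE-driven luciferase in VM7Luc4E2 cells, grown in charcoal-stripped serum. Cells were exposed to 15-concentration compound series for 22hr, then ONE-Glo luminescence was read.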

[8] = target: Androgen receptor (Homo sapiens) (UniProt P10275); test: qHTS assay to identify small molecule agonists of the androgen receptor (AR) signaling pathway in the presence of an antagonist (AID 1259381); note: nearly all actives have a fitted effect of over 15% in size
Procedure, shortened: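 Agonist-mode confirmation run against 3.0 uM final nilutamide: compounds titrated at 15 concentrations onto MDA-kb2 MMTV-luciferase reporter cells. Luminescence measured with ONE-Glo following 16 hr incubation, 37C, 0% CO2.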

[9] = qHTS assay to identify small molecule agonists or antagonists of the thyroid stimulating hormone receptor (TSHR) signaling pathway - wild type cell line counter screen (AID 1259384)
Procedure, shortened: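 Wild-type Hek293 cells, 800/well, 18 h at 37C, then compound with Ro20-1724 for 30 min RT. cAMP by HTRF (cAMP-d2/anti-cAMP cryptate), 1 h RT, fluorescence read. 15 concentrations, triplicates.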

[10] = target: Thyrotropin receptor (Homo sapiens) (UniProt P16473); test: qHTS assay to identify small molecule antagonists of the thyroid stimulating hormone receptor (TSHR) signaling pathway (AID 1259385); note: nearly all actives have a fitted effect of over 20% in size
Procedure, shortened: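 TSHR-HEK293 cells (800/well) plated 18 h, then compounds with Ro20-1724 and TSH at 1.5 ng/mL final, 30 min at room temperature. cAMP quantified by HTRF (cAMP-d2/anti-cAMP-cryptate, 1 h); 15 concentrations in triplicate.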
% is set by controls: 0 for no effect and ±100 for the full control effect.

Sequence of Estrogen receptor (Homo sapiens) (P03372 whole entry, looked up): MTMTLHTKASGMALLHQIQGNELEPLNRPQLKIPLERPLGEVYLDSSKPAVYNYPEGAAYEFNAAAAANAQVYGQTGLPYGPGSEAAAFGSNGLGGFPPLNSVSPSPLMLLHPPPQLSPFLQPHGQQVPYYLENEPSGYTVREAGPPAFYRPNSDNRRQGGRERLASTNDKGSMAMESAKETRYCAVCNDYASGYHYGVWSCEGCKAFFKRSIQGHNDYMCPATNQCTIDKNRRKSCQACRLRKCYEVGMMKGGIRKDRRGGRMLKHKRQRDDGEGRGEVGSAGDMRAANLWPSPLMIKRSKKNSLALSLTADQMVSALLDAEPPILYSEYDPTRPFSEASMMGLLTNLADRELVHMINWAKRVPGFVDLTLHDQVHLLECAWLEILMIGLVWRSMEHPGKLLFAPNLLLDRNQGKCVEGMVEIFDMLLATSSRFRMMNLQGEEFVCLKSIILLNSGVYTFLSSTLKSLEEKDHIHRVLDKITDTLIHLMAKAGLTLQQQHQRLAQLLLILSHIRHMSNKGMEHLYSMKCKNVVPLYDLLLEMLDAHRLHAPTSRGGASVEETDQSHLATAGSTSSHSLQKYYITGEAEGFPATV
Sequence of Estrogen receptor beta (Homo sapiens) (Q92731 whole entry, looked up): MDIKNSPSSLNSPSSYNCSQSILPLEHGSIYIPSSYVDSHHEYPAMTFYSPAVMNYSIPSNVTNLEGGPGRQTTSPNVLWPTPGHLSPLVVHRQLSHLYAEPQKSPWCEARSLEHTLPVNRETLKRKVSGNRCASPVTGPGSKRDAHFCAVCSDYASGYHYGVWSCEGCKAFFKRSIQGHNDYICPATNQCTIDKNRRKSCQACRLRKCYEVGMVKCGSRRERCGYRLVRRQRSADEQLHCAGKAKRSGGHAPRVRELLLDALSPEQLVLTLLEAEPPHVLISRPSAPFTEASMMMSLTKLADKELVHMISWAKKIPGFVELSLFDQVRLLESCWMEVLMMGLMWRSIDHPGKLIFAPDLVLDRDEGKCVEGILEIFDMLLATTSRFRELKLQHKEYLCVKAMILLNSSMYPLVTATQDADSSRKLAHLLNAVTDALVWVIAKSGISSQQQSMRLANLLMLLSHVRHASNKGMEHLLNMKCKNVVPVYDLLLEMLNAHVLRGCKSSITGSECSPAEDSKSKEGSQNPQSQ
Sequence of Thyrotropin receptor (Homo sapiens) (P16473 whole entry, looked up): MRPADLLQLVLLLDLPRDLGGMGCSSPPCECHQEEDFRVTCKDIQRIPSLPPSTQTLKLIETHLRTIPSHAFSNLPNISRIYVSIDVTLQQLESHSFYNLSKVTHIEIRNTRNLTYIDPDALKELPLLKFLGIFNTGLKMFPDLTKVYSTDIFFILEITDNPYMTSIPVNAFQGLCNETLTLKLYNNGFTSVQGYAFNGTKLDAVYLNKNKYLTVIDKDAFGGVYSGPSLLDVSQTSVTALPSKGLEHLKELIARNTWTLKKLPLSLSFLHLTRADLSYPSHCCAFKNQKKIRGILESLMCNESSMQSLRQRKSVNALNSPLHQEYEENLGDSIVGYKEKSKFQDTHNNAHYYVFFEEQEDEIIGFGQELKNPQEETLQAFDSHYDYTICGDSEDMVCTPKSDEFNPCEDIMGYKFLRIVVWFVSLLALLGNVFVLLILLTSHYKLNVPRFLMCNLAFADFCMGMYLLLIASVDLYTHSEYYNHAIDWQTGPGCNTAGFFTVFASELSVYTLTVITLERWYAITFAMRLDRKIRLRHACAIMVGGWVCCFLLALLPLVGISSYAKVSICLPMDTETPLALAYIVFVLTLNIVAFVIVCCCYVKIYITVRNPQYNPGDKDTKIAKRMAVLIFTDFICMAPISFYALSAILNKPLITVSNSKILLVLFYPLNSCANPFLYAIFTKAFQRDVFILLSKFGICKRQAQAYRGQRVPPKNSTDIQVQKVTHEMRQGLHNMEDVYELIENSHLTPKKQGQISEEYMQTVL
Sequence of Androgen receptor (Homo sapiens) (P10275 whole entry, looked up): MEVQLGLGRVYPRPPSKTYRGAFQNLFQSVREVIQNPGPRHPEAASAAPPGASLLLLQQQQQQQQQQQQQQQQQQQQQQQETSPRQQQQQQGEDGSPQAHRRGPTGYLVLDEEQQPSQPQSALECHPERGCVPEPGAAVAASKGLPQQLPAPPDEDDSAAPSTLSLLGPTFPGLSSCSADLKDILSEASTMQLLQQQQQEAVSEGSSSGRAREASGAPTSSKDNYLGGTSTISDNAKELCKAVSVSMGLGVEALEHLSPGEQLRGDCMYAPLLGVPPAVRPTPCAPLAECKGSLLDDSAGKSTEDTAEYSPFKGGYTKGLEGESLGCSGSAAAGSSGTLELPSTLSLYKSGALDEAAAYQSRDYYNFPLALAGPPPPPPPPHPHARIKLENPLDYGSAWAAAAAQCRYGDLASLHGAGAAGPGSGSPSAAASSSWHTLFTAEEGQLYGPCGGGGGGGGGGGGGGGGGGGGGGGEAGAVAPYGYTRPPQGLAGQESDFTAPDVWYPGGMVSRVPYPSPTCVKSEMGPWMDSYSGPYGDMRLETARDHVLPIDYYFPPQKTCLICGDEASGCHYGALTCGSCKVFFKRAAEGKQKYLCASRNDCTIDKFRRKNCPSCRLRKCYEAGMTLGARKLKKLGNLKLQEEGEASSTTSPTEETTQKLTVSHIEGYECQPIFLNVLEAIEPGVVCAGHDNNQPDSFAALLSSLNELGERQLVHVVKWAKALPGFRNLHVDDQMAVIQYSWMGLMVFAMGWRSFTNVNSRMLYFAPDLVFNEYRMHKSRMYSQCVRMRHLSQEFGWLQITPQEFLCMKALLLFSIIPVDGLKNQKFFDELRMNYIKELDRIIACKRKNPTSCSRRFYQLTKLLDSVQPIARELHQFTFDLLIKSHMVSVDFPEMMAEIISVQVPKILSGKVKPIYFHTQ

c1ccc(Cc2ccccc2)cc1
inactive: Potency [1] | Potency [2] | Potency [3] | Potency [4] | Potency [5] | outcome [6] | outcome [7]

CCCCCCCC1CCCC1=O (stereo unspecified)
inactive: Potency [1] | Potency [2] | Potency [3] | Potency [4] | Potency [5] | Potency [8] | outcome [6] | outcome [7] | outcome [9]

CN(C)CCCN(C)CCCN(C)C
inactive: Potency [1] | Potency [2] | Potency [3] | Potency [4] | Potency [5] | outcome [6] | outcome [7] | outcome [9]

CCCc1ncc(C[n+]2ccccc2C)c(N)n1
inactive: Potency [1] | Potency [2] | Potency [3] | Potency [4] | Potency [5] | outcome [6]

CCOC(=O)OC(C)OC1=C(C(=O)Nc2ccccn2)N(C)S(=O)(=O)c2ccccc21 (stereo unspecified)
inactive: Potency [1] | Potency [2] | Potency [3] | Potency [4] | Potency [5] | outcome [6] | outcome [7] | outcome [9] | outcome [10]

OCCc1ccccn1
inactive: Potency [1] | Potency [2] | Potency [3] | Potency [4] | Potency [5] | outcome [6]

CC[N+](CC)(CC)CCOc1cccc(OCC[N+](CC)(CC)CC)c1OCC[N+](CC)(CC)CC
inactive: Potency [1] | Potency [2] | Potency [3] | Potency [4] | Potency [5] | Potency [8] | outcome [6] | outcome [9] | outcome [10]

O=C(O)Cc1csc(-c2ccc(Cl)cc2)n1
inactive: Potency [1] | Potency [2] | Potency [3] | Potency [4] | Potency [5] | Potency [8] | outcome [6] | outcome [7] | outcome [9] | outcome [10]

CCOCC(C)O (stereo unspecified)
inactive: Potency [1] | Potency [2] | Potency [3] | Potency [4] | Potency [5] | outcome [6] | outcome [7] | outcome [9] | outcome [10]

CCN1CCOCC1
inactive: Potency [1] | Potency [2] | Potency [3] | Potency [4] | Potency [5] | outcome [6]

CCCCOCCOC(=O)CCCCCCCCC(=O)OCCOCCCC
active: Potency [1] 30.6 µM
inactive: Potency [2] | Potency [3] | Potency [4] | Potency [5] | outcome [6] | outcome [9] | outcome [10]

CN1CC(=O)N/C1=N/C(=O)Nc1cccc(Cl)c1
inactive: Potency [1] | Potency [2] | Potency [3] | Potency [4] | Potency [5] | outcome [6] | outcome [9]

C=CCCC(=O)O
inactive: Potency [1] | Potency [2] | Potency [3] | Potency [4] | Potency [5] | outcome [6] | outcome [7] | outcome [9] | outcome [10]

NC(=O)Cc1cccc2ccccc12
inactive: Potency [1] | Potency [2] | Potency [3] | Potency [4] | Potency [5] | outcome [6] | outcome [9] | outcome [10]

Cc1onc(-c2c(Cl)cccc2Cl)c1C(=O)Cl
inactive: Potency [1] | Potency [2] | Potency [3] | Potency [4] | Potency [8] | outcome [6] | outcome [7] | outcome [9]

CCCCCCCCCCOc1cc2c(=O)c(C(=O)OCC)c[nH]c2cc1OCC
inactive: activity change, negative = inhibition [1] 27.8% [at 8.39 µM] | activation [2] -0.652% [at 8.39 µM] | activity, negative = inhibition [3] 11.6% [at 8.39 µM] | activity change, negative = cytotoxicity [4] 0.727% [at 8.39 µM] | activity change, negative = cytotoxicity [5] 7.19% [at 8.39 µM] | activity change, negative = cytotoxicity [6] 5.47% [at 8.39 µM] | activation [7] 0.417% [at 8.39 µM] | cAMP activity change [9] -4.45% [at 8.39 µM] | activity change, negative = inhibition [10] 0.172% [at 8.39 µM]

CN(C)CCCCCCN(C)C
inactive: Potency [1] | Potency [2] | Potency [3] | Potency [4] | Potency [5] | outcome [6] | outcome [9] | outcome [10]

O=Cc1cccc(Br)c1
inactive: Potency [1] | Potency [2] | Potency [3] | Potency [4] | Potency [5] | outcome [6] | outcome [9] | outcome [10]

CC(=O)Nc1ccc(OCC(O)CNC(C)C)cc1 (stereo unspecified)
inactive: Potency [1] | Potency [2] | Potency [3] | Potency [4] | Potency [5] | outcome [6] | outcome [9] | outcome [10]

CCCCCCCCCCCCSC
inactive: Potency [1] | Potency [2] | Potency [3] | Potency [4] | Potency [5] | outcome [6] | outcome [9] | outcome [10]

CCCCOCCOC(=O)COc1cc(Cl)c(Cl)cc1Cl
inactive: Potency [1] | Potency [2] | Potency [3] | Potency [4] | Potency [8] | outcome [6] | outcome [7] | outcome [9]

O=C1CCCCCCCCCCCCCCO1
inactive: Potency [1] | Potency [2] | Potency [3] | Potency [4] | Potency [5] | outcome [6] | outcome [9]

CN1CCC(=C2c3ccccc3CCc3cccnc32)CC1
inactive: Potency [2] | Potency [3] | Potency [4] | Potency [5] | outcome [6] | outcome [7] | outcome [9] | outcome [10]
active: Potency [1] 13.3 µM

[O-][n+]1cccc(CO)c1
inactive: Potency [1] | Potency [2] | Potency [3] | Potency [4] | Potency [5] | outcome [6] | outcome [7] | outcome [9] | outcome [10]

CC(C)CC(C)(N)C#N (stereo unspecified)
inactive: Potency [1] | Potency [2] | Potency [3] | Potency [4] | Potency [5] | outcome [6] | outcome [9] | outcome [10]

CCNC(=O)[C@@H]1CCCN1C(=O)[C@H](CCCN=C(N)N)NC(=O)[C@H](CC(C)C)NC(=O)CNC(=O)[C@H](Cc1ccc(O)cc1)NC(=O)[C@H](CO)NC(=O)[C@H](Cc1c[nH]c2ccccc12)NC(=O)[C@H](Cc1cnc[nH]1)NC(=O)[C@@H]1CCC(=O)N1 ([pGlu]HWSYGLRP-NHEt)
inactive: Potency [1] | Potency [2] | Potency [3] | Potency [4] | Potency [5] | outcome [6] | outcome [7] | outcome [9] | outcome [10]

O=[N+]([O-])c1cncn1CCN1CCOCC1
inactive: Potency [1] | Potency [2] | Potency [3] | Potency [4] | Potency [8] | outcome [6] | outcome [7] | outcome [9]

CCOC(=O)COc1cc(-n2ncc(C(F)(F)F)c(C)c2=O)c(F)cc1Cl
inactive: Potency [1] | Potency [2] | Potency [3] | Potency [4] | Potency [8] | outcome [6] | outcome [7] | outcome [9] | outcome [10]

[K+]
inactive: Potency [1] | Potency [2] | Potency [3] | Potency [4] | Potency [5] | outcome [6] | outcome [7] | outcome [9] | outcome [10]
